# Legend:
# Assay in all cases: DAPPL (digital affinity profiling via proximity ligation, sequencing); 10 mM Tris-HCl pH 7.5, 50 mM NaCl, 1 mM DTT, 4% glycerol, room temperature, 30 min; GST-TFs on glutathione beads, 16-mer random dsDNA library, 0.1% formaldehyde crosslink after washing; high values mean tight binding
# Details in all cases: protein: recombinant; tags: N-terminal GST; dsDNA, one strand shown
# FLI1 = target: T1, FLI1 (Homo sapiens, UniProt Q01543 1-452)
# T1 sequence: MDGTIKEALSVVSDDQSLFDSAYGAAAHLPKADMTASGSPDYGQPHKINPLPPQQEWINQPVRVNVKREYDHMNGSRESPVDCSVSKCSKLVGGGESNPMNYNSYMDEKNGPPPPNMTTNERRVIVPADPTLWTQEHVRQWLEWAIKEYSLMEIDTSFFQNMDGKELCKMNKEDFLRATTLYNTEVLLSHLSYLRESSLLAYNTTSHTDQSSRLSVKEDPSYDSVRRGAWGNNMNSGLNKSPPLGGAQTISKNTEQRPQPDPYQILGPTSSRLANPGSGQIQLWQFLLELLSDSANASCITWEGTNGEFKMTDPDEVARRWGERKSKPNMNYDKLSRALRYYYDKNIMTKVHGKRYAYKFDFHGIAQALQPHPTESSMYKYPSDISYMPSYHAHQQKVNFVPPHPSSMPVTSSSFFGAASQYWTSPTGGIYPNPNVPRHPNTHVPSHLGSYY
# How it was run: (§1)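 Sequencing on an Illumina NextSeq500 followed washing, crosslinking with 0.1% formaldehyde, proximity ligation (BsaI/T4 ligase, 1 h, 37 °C) and PCR amplification of pools that had been incubated for 30 min at room temperature with 200 nmole of a random double-stranded 16-mer DNA library in Tris/NaCl/DTT/glycerol buffer. Each pool held DNA-barcoded human transcription factors, expressed in yeast as GST fusions and captured on glutathione beads, plus a tag-only sample. Binding signal is a hexamer's read frequency for a factor divided by its frequency in the tag-only sample.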
# GABPA = target: T2, GABPA (Homo sapiens, UniProt Q06546 1-454)
# T2 sequence: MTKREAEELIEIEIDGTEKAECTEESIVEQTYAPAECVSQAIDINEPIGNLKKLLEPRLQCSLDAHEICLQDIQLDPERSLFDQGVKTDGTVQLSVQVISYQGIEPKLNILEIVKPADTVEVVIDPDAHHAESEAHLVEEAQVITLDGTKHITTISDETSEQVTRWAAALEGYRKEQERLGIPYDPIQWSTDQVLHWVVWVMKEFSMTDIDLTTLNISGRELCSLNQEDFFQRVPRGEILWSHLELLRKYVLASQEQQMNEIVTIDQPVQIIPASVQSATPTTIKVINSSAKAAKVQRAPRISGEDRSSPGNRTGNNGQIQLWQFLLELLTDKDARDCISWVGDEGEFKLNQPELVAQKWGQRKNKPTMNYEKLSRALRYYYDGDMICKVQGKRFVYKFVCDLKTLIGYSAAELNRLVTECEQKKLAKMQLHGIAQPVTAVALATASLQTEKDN
# How it was run: as §1
# EHF = target: T3, EHF (Homo sapiens, UniProt Q9NZC4 1-300)
# T3 sequence: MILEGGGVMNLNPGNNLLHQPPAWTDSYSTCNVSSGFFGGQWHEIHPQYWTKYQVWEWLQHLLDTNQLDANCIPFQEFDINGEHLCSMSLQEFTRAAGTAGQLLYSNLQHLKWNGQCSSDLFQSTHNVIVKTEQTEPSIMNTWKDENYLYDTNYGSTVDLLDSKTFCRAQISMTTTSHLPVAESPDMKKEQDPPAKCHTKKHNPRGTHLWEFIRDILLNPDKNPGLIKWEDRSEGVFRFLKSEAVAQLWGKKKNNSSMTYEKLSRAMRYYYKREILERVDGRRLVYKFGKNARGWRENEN
# How it was run: as §1
# ELK3 = target: T4, ELK3 (Homo sapiens, UniProt P41970 1-407)
# T4 sequence: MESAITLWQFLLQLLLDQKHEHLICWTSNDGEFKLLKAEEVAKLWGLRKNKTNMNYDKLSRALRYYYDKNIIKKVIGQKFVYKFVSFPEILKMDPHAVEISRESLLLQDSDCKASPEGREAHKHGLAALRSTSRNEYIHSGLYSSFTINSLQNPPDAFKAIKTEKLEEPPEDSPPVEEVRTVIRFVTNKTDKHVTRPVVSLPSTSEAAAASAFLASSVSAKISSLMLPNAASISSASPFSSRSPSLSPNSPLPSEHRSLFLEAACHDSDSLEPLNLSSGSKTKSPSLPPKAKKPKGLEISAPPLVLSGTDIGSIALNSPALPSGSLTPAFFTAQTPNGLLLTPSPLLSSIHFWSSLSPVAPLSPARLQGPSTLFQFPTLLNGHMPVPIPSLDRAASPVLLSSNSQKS
# How it was run: as §1
# ELF4 = ELF4 (Homo sapiens, UniProt Q99607 1-663)
# How it was run: as §1
# ELF3 = target: T5, ELF3 (Homo sapiens, UniProt P78545 1-371)
# T5 sequence: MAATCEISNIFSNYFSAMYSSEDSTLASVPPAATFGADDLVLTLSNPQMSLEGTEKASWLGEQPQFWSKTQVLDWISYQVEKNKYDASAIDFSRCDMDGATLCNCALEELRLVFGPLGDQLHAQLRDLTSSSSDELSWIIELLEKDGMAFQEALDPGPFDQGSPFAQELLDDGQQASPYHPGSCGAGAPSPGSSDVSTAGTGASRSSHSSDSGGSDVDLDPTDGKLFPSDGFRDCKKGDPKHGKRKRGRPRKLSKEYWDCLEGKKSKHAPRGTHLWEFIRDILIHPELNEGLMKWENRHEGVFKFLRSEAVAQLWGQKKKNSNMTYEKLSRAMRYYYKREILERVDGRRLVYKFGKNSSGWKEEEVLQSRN
# How it was run: as §1
# ETV1 = ETV1 (Homo sapiens, UniProt P50549 1-477)
# How it was run: as §1
# ETV3L = target: T6, ETV3L (Homo sapiens, UniProt Q6ZN32 1-361)
# T6 sequence: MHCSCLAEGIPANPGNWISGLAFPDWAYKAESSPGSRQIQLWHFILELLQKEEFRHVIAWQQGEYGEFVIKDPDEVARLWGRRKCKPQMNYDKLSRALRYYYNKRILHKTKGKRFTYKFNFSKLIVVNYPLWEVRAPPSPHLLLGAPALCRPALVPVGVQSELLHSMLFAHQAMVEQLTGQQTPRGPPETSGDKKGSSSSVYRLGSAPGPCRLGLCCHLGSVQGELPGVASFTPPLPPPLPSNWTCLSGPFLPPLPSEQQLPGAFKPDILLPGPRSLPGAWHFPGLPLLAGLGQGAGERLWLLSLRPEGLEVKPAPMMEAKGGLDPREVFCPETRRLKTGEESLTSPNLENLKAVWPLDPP
# How it was run: as §1
# ETS2 = target: T7, ETS2 (Homo sapiens, UniProt P15036 1-469)
# T7 sequence: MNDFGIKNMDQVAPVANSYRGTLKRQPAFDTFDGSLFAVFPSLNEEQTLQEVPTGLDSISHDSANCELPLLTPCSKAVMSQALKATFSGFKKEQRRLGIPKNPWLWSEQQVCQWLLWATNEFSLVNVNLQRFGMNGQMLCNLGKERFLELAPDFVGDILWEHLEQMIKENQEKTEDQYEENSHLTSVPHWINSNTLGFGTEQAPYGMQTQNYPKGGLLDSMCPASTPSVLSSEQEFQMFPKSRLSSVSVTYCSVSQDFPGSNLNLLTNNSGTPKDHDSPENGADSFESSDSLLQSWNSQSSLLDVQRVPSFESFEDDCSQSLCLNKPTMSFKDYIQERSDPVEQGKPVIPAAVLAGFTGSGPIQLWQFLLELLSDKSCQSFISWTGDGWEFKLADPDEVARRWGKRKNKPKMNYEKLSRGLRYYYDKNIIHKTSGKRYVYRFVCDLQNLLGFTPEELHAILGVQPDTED
# How it was run: as §1
# SPDEF = target: T8, SPDEF (Homo sapiens, UniProt O95238 1-335)
# T8 sequence: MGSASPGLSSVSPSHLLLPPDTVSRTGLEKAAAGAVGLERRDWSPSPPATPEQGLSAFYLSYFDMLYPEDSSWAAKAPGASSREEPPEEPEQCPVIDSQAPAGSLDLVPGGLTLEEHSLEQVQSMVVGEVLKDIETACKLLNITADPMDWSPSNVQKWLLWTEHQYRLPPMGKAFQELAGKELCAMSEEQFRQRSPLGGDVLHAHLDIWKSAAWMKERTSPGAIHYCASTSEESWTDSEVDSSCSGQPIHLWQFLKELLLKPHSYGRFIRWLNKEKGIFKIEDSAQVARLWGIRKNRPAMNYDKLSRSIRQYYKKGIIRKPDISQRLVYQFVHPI
# How it was run: as §1
# ELF5 = target: T9, ELF5 (Homo sapiens, UniProt Q9UKW6-2 1-255)
# T9 sequence: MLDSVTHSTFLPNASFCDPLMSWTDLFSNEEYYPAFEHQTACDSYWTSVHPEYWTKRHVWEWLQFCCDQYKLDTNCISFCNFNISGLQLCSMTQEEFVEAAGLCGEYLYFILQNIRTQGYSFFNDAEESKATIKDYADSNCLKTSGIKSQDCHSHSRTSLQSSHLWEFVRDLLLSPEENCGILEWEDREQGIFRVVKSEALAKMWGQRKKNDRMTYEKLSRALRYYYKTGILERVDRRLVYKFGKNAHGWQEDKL
# How it was run: as §1
# ETV6 = ETV6 (Homo sapiens, UniProt P41212 1-452)
# How it was run: as §1
# Sequence of ETV1 (P50549 whole entry): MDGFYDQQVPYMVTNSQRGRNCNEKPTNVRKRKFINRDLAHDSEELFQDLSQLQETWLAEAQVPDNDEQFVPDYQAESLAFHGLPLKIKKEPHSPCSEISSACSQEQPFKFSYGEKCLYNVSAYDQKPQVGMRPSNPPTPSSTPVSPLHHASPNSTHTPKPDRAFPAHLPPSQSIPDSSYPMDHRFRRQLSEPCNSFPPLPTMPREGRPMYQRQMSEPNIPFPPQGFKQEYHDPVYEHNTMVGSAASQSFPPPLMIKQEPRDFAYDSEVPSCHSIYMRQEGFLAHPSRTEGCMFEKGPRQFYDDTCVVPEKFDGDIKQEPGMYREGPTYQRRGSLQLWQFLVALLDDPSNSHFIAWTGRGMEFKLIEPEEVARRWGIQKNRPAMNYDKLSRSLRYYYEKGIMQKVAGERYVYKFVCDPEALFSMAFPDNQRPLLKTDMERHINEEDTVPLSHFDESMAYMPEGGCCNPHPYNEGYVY
# Sequence of ELF4 (Q99607 whole entry): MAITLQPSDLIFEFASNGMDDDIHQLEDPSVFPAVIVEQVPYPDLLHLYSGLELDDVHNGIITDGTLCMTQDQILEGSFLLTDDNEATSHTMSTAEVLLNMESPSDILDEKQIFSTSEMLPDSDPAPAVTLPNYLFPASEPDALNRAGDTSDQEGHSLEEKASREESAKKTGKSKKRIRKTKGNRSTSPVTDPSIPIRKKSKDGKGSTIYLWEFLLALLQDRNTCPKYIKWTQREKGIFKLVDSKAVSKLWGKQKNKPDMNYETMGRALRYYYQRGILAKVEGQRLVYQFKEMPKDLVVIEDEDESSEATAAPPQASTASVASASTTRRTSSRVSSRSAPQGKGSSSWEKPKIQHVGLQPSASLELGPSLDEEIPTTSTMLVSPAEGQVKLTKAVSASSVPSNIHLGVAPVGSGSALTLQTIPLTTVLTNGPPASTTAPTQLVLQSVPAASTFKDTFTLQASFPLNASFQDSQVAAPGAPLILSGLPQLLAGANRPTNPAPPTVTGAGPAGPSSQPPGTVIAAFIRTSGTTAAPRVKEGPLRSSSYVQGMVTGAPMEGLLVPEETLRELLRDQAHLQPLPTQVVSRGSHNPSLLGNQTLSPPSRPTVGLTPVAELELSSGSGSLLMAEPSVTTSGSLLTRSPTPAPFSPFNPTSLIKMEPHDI
# Sequence of ETV6 (P41212 whole entry): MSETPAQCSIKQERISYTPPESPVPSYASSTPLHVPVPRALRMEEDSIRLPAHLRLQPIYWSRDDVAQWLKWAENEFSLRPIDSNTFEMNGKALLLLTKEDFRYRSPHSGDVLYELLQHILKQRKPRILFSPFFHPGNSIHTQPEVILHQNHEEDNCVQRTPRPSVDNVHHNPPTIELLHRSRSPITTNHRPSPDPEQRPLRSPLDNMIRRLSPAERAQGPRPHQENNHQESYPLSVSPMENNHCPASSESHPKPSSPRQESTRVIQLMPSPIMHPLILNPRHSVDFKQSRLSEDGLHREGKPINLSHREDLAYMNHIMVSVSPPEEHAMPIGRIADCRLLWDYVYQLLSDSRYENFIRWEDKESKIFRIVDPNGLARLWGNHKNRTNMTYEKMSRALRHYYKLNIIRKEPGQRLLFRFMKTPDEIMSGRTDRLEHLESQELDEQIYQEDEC
sequence,measurement,setting,value
GACGAC,binding signal,FLI1,"1.01 fold enrichment (6-mer frequency, TF over GST control)"
same,binding signal,GABPA,"1.05 fold enrichment (6-mer frequency, TF over GST control)"
same,binding signal,EHF,"1.06 fold enrichment (6-mer frequency, TF over GST control)"
same,binding signal,ELK3,"1.03 fold enrichment (6-mer frequency, TF over GST control)"
same,binding signal,ELF4,"1.03 fold enrichment (6-mer frequency, TF over GST control)"
same,binding signal,ELF3,"1.06 fold enrichment (6-mer frequency, TF over GST control)"
same,binding signal,ETV1,"1.02 fold enrichment (6-mer frequency, TF over GST control)"
same,binding signal,ETV3L,"1.03 fold enrichment (6-mer frequency, TF over GST control)"
same,binding signal,ETS2,"1.02 fold enrichment (6-mer frequency, TF over GST control)"
same,binding signal,SPDEF,"1.04 fold enrichment (6-mer frequency, TF over GST control)"
same,binding signal,ELF5,"1.02 fold enrichment (6-mer frequency, TF over GST control)"
same,binding signal,ETV6,"1.08 fold enrichment (6-mer frequency, TF over GST control)"
